# Assay results published in PubChem BioAssay (NCATS).
# Results filed as inconclusive are left out. A call without a number means that no potency is given here. Calls of active or inactive are those of the source. Calls come from the whole dose curve; as a rule, active = well fitted curve in the direction sought with a large enough effect; inconclusive = small, poorly fitted or top-dose-only effect, or another doubt; inactive = no such curve, though single readings can be large; an effect the other way counts as inactive or inconclusive. Where a SMILES comes first, the peptide text is derived from it. Bridges are numbered along the chain shown (N, C = ends). [ ]: non-standard residue; d: D form. hArg = N=C(N)NCCCC[C@H](N)C(=O)O; Mpa = O=C(O)CCS
# Key:
# [1] = molecular target: Glutathione peroxidase 1 (Homo sapiens) (UniProt P07203); test: Primary qHTS Assay for Inhibitors of Recombinant Selenoprotein Glutathione Peroxidase 1 (GPX1) (AID 1845191); note: nearly all actives have a fitted effect of over 65% in size; note: potency is the fitted concentration of half-maximal effect
# Method in brief: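 GR-coupled readout: NADPH consumption tracked by fluorescence, ex 340/em 450 nm, at t=0 and after 15 min at RT. Final mix 10 nM GPX1, 1 mM GSH, 0.5 mM CHP, 0.5 mM NADPH, 100 nM GR, 0.01% BSA, following 30 min enzyme–compound preincubation.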
# [2] = HepG2 viability counterscreen (readout 2: ATP content) against the NCATS DSHEA and TCM libraries (AID 1794840);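 note: HepG2 cells exposed to substances for about 24 h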
# Source text: (§1) Assay Development and Screening Technology Laboratory (ADST)
# (§2) National Center for Advancing Translational Sciences (NCATS), Rockville, MD
# (§3) National Institute of Health (NIH), Bethesda, Maryland
# (§4) Dietary Supplements and Natural Products have minor oversight of their safety and efficacy. We assembled a collection of Dietary Supplements and Natural Products (DSNP) as well as Traditional Chinese Medicinal (TCM) Plant extracts, which were screened against an in vitro panel of assays, including a liver cytochrome p450 enzyme panel, CAR/PXR signaling pathways, and P-gp transporter assays, to assess their activity. This pipeline facilitated the interrogation of Natural Product-Drug Interaction (NaPDI) through prominent metabolizing pathways. In addition, we compared the activity profiles of the DSNP/TCM substances with those of an approved drug collection. Many of the approved drugs have well-annotated mechanisms of action (MOA) while the MOAs for most of the DSNP and TCM samples remain unknown. Based on the premise that compounds with similar activity profiles tend to share similar targets or MOA, we clustered the library activity profiles to identify overlap with the NCATS Pharmaceutical Collection to predict the MOAs of the DSNP/TCM substances. Overall, we highlight four significant bioactivity profiles (measured by p-values) as examples of this prediction. In addition, to assess broad cytotoxicity, we employed screening against a HepG2 cell line.
# (§5) To this end, we profiled both collections for potential CAR and/or PXR activity, employing a previously published 1536-well qHTS assay.
# (§6) PROTOCOL TABLE (as described by Inglese J, Shamu CE and Guy RK. 2007)
# SEQUENCE No. (e.g., 1, 2, 3, etc.); PARAMETER (e.g., Cells, Incubation, Reagent, etc.); VALUE; DESCRIPTION.
# 1; Cells; 5 uL; HepG2 cells, white solid-bottom tissue treated Greiner plate.
# 2; Incubation; 4 hrs; 37C, 95% humidity, 5% CO2.
# 3; Compounds; 23 nL; Kalypsis pin tool (Wako USA) equipped with a 1536-well pin head to transfer to the assay plates.
# 4; Incubation; 24 hrs; 37C, 95% humidity, 5% CO2.
# 5; Reagent; 1 uL; GF-AFC substrate.
# 6; Incubation; 30 min; 37C, 95% humidity, 5% CO2.
# 7; Read 1; Fluorescence; EnVision plate reader excitation 380 nm, emission 510 nm.
# 8; Reagent; 3 uL; CellTiter-Glo (Promega).
# 9; Centrifuge; 1000 RPM; 15 seconds.
# 10; Incubation; 30 min; room temperature.
# 11; Read 2; Luminescence; ViewLux plate reader.
# NOTES (numbers refer to Sequence numbers above)
# 1. […]
# 7. After incubation, plates were read for fluorescence intensity (Ex/Em = 380 nm/510 nm) on an EnVision detector (PerkinElmer, Shelton, Connecticut).
# 8. Once the detection for fluorescence was completed, plates were dispensed with 3 uL of CellTiter-Glo (Promega, Madison, WI). […]
# 11. Plates were then read for luminescence intensity on a ViewLux detector. […]
# [3] = HepG2 viability counterscreen (readout 1: protease activity) against the NCATS DSHEA and TCM libraries (AID 1794841);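 note: cells exposed to compounds for about 24 h before the protease read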
# Method in brief: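 Cytotoxicity was assessed in HepG2 cells plated at 1,000 cells/well and exposed for about 24 hours to a concentration series. Protease activity and ATP content were measured sequentially in each well.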
# [4] = molecular target: Cytochrome P450 3A4 (Homo sapiens) (UniProt P08684); test: qHTS for inhibitors of CYP3A4 against the NCATS DSHEA and TCM libraries (AID 1919971);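 note: inhibition lowers luminescence from luciferin made by CYP3A4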
# Method in brief: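 Isoform-specific enzyme and substrate levels; enzyme-free wells as background. Reaction: 1x NADPH regenerating system, 30-45 min, room temperature, shielded from light; luminescent detection reagent added, 30 min.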
# [5] = molecular target: Cytochrome P450 2D6 (Homo sapiens) (UniProt P10635); test: qHTS for inhibitors of CYP2D6 against the NCATS DSHEA and TCM libraries (AID 1919972)
# Method in brief: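 qHTS, concentration–response format with most substances from 19.5 nM. CYP2D6 + pro-luciferin substrate, 15 min with compound, then 1x NADPH regen, 30–45 min RT dark. Glo detection 30 min, luminescence. Quinidine control.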
# [6] = molecular target: Cytochrome P450 2C9 (Homo sapiens) (UniProt P11712); test: qHTS for inhibitors of CYP2C9 against the NCATS DSHEA and TCM libraries (AID 1919973);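 note: luminogenic pro-luciferin CYP2C9 substrate turned into luciferin with NADPH regeneration; series mostly up to about 34 µM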
# Source text: as §1, §2, §3
# as §4, with “To” for “In addition, to”, “line. In addition, transporter-mediated drug interactions are utilized in the characterization of DDIs using a P-glycoprotein (P-gp) assays. To profile potential P-gp activity, a differential cell viability was measured against two cell lines: a parental KB-3-1 human cervical adenocarcinoma cell line and the drug-resistant subline KB-8-5-11 that overexpresses P-gp.” for “line.”
# as §5
# [1] […]
# 9; Read; Luminescence; ViewLux plate reader. […]
# [7] = Viability counterscreen for antagonist of constitutive androstane receptor (CAR) against the NCATS DSHEA and TCM libraries (AID 1794837);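 note: compound exposure lasted 24 h before viability reading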
# Method in brief: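 Fluorescence from CellTiter-Fluor reports live-cell protease activity in HepG2-CYP2B6-hCAR cells treated for 24 h with substances alongside 48 uM CITCO.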
# [8] = Viability counterscreen for agonist of constitutive androstane receptor (CAR) against the NCATS DSHEA and TCM libraries (AID 1794838);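 note: HepG2 cells with CYP2B6 reporter and hCAR plus 0.75 µM PK11195 antagonist; cells exposed to compound for 24 h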
# Method in brief: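 In agonist mode, PK11195 is added at 0.75 uM final to HepG2-CYP2B6-hCAR cells dosed with test substances. Cultures incubate 24 h at 37C before a protease-based fluorogenic viability readout.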
# [9] = molecular target: Nuclear receptor subfamily 1 group I member 3 (Homo sapiens) (UniProt Q14994); test: Primary qHTS for agonist of constitutive androstane receptor (CAR) against the NCATS DSHEA and TCM libraries (AID 1794839);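 note: HepG2 cells expressing human CAR with a CYP2B6 reporter plus PK11195 antagonist; luciferase reporter luminescence read with ONE-Glo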
# Source text: as §2, §3
# as §4, with “prediction.” for “prediction. In addition, to assess broad cytotoxicity, we employed screening against a HepG2 cell line.”
# as §5, §6
# SEQUENCE No. (e.g., 1, 2, 3, etc.); […] (e.g., Cells, Incubation, Reagent, etc.); VALUE; DESCRIPTION.
# 1; Cells; 4 uL; 1536-well white Greiner assay plate.
# 2; Incubation; 5 hours; 37C, 95% humidity, 5% CO2. […]
# 8; Detector 1; Fluorescence intensity; ViewLux plate reader (excitation 405 nm, emission 540 nm). […]
# 11; Detector 2; Luminescence intensity; ViewLux. […]
# 8. Fluorescence intensity (Ex/Em = 405 nm/540 nm) is obtained using the ViewLux plate reader to determine cell viability. […]
# 10. Luminescence intensity is read using the ViewLux detector. […]
# [10] = molecular target: Phospholipid hydroperoxide glutathione peroxidase GPX4 (Homo sapiens) (UniProt P36969); test: Primary qHTS Assay for Inhibitors of Recombinant Selenoprotein Glutathione Peroxidase 4 (GPX4) (AID 1845192); note: nearly all actives have a fitted effect of over 65% in size
# Method in brief: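 Steps: GPX4 plus compound, 30 min RT; add GR/GSH/NADPH master mix; start with cumene hydroperoxide; read 340/450 nm fluorescence at 0 and 15 min. Finals were 200 nM GPX4, 1 mM GSH, 0.5 mM CHP, 0.5 mM NADPH, 100 nM GR.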
# Sequence of Glutathione peroxidase 1 (Homo sapiens) (P07203 whole entry, looked up): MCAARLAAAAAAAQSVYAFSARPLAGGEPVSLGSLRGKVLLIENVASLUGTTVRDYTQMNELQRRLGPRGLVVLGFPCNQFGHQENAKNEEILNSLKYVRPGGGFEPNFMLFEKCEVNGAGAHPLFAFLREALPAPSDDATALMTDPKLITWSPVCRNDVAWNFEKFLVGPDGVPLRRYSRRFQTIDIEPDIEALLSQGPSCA
# Sequence of Phospholipid hydroperoxide glutathione peroxidase GPX4 (Homo sapiens) (P36969 whole entry, looked up): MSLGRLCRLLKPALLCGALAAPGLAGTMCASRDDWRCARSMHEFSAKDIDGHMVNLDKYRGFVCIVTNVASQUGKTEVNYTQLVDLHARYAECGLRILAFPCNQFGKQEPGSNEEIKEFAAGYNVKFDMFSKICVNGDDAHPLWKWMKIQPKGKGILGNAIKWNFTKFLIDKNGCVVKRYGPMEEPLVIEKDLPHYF
# Sequence of Cytochrome P450 2C9 (Homo sapiens) (P11712 whole entry, looked up): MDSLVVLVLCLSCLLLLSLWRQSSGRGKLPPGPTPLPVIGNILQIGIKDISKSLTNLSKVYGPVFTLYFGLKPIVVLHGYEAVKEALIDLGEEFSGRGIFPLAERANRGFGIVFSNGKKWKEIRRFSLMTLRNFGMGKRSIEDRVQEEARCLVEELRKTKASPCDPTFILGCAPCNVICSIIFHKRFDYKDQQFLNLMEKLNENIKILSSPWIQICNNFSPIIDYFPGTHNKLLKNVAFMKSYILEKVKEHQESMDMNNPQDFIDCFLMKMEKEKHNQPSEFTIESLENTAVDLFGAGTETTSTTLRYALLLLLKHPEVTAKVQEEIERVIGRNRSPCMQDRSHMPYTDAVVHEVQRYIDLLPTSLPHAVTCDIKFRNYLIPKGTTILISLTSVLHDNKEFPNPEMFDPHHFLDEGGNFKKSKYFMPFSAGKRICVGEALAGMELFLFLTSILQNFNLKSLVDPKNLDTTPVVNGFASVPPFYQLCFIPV
# Sequence of Cytochrome P450 2D6 (Homo sapiens) (P10635 whole entry, looked up): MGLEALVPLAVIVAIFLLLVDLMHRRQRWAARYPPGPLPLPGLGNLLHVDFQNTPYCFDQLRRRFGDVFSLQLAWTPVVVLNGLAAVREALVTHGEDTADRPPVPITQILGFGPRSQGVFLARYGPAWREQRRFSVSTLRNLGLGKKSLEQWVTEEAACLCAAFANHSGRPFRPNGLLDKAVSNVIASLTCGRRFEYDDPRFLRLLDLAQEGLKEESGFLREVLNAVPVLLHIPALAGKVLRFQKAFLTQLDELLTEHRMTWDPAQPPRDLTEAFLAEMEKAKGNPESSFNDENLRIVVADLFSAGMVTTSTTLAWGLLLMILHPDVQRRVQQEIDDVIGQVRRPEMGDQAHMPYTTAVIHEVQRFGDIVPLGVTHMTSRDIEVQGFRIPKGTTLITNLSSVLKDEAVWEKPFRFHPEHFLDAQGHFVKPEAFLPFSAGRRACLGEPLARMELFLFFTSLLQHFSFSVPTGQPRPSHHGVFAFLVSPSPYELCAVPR
# Sequence of Nuclear receptor subfamily 1 group I member 3 (Homo sapiens) (Q14994 whole entry, looked up): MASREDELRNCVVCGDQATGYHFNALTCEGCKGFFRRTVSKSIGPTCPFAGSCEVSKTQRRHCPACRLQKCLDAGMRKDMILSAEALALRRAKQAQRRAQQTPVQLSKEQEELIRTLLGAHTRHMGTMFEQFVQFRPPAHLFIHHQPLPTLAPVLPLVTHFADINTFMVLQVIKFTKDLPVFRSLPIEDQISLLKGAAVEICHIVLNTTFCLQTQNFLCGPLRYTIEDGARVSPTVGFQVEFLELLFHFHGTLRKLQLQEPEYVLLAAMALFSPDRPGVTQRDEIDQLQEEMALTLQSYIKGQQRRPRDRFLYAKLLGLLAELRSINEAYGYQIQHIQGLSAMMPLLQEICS
# Sequence of Cytochrome P450 3A4 (Homo sapiens) (P08684 whole entry, looked up, canonical isoform): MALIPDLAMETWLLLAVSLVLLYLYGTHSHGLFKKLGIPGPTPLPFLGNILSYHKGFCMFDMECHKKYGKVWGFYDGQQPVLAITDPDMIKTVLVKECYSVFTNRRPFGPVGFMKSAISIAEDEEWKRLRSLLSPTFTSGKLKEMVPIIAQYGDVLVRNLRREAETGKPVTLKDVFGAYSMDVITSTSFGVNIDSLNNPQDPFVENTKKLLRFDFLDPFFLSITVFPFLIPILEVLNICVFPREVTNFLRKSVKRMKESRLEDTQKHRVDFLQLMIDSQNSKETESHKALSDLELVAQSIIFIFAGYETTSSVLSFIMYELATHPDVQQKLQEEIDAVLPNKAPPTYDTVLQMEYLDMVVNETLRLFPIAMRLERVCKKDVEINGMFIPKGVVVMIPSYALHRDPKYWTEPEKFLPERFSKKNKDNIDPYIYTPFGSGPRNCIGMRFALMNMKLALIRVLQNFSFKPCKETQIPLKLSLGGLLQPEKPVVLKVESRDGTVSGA
smiles,measurement,setting,value
O=C(NCC(O)CO)c1c(I)c(C(=O)NCC(O)CO)c(I)c(N(CCO)C(=O)CO)c1I (stereo not drawn),Potency,[1],inactive
CC(C)c1cc2c(cc1S(=O)(=O)O)[C@@]1(C)CCC[C@@](C)(C(=O)O)[C@@H]1CC2,Potency,[1],inactive
Cc1onc(-c2ccccc2)c1-c1ccc(S(N)(=O)=O)cc1,Potency,[1],inactive
CC(C)CCCC(C)CCCC(C)CCCCC(C)CCCC(C)CCCC(C)C (stereo not drawn),Potency,[1],inactive
OCc1ccc(Cl)cc1Cl,Potency,[1],inactive
O=C(/C=C/c1ccc(O)c(O)c1)O[C@@H]1C[C@@](OC(=O)/C=C/c2ccc(O)c(O)c2)(C(=O)O)C[C@@H](O)[C@@H]1O,outcome,[2],inactive
same,outcome,[3],inactive
same,outcome,[4],inactive
same,outcome,[5],inactive
same,outcome,[6],inactive
COc1ccccc1Oc1c(NS(=O)(=O)c2ccc(C(C)(C)C)cc2)nc(-c2ncccn2)nc1OCCO,Potency,[1],inactive
CC(=O)Nc1ccccc1,Potency,[1],inactive
CCCCCCCCCCCCCCCCCCO,Potency,[1],inactive
CCOc1ccc(C(=O)OCCN(CC)CC)cc1,Potency,[1],inactive
O=C(O)CCCCC1CCSS1 (stereo not drawn),Potency,[1],11.4 µM (active)
COC(=O)c1cccnc1,Potency,[1],inactive
O=C(/C=C/c1ccccc1)OCc1ccccc1,Potency,[1],inactive
CCOc1cc(NC(C)=O)ccc1C(=O)OC,Potency,[1],inactive
COC(=O)N/N=C/c1c[n+]([O-])c2ccccc2[n+]1[O-],Potency,[1],inactive
CC(CSC(=O)c1ccccc1)C(=O)N1C[C@@H](Sc2ccccc2)C[C@H]1C(=O)O (stereo partly drawn),Potency,[1],inactive
Cc1c(NC(=O)c2cccnc2)c(=O)n(-c2ccccc2)n1C,Potency,[1],inactive
Cc1ccc(C(C)C)c(O)c1,outcome,[7],inactive
same,outcome,[8],inactive
same,outcome,[9],inactive
same,outcome,[2],inactive
same,outcome,[3],inactive
same,Potency,[1],inactive
same,Potency,[10],inactive
same,outcome,[4],inactive
same,outcome,[5],inactive
same,outcome,[6],inactive
O=C(O)C(S)C(S)C(=O)O (stereo not drawn),Potency,[1],7.18 µM (active)
NC(=O)CCCCC1CCSS1 (stereo not drawn),Potency,[1],inactive
Cc1cc(C)c(NC(=O)CN(CC(=O)O)CC(=O)O)c(C)c1Br,Potency,[1],inactive
NC(=O)NC1NC(=O)NC1=O (stereo not drawn),outcome,[7],inactive
same,outcome,[8],inactive
same,outcome,[9],inactive
same,outcome,[2],inactive
same,outcome,[3],inactive
same,Potency,[1],inactive
same,Potency,[10],inactive
same,outcome,[4],inactive
same,outcome,[5],inactive
same,outcome,[6],inactive
OC[C@@H](O)[C@@H](O)[C@H](O)[C@H](O)CO,Potency,[1],inactive
CC(=O)N(CC(O)CN(C(C)=O)c1c(I)c(C(=O)NCC(O)CO)c(I)c(C(=O)NCC(O)CO)c1I)c1c(I)c(C(=O)NCC(O)CO)c(I)c(C(=O)NCC(O)CO)c1I (stereo not drawn),Potency,[1],inactive
CCCCCOC(=O)Nc1nc(=O)n([C@@H]2O[C@H](C)[C@@H](O)[C@H]2O)cc1F,Potency,[1],inactive
CC(C)=CCC[C@@](C)(O)[C@H]1CC=C(C)CC1,outcome,[7],inactive
same,outcome,[8],inactive
same,outcome,[9],inactive
same,outcome,[2],inactive
same,outcome,[3],inactive
same,outcome,[5],inactive
C[C@@H](c1ncncc1F)C(O)(Cn1cncn1)c1ccc(F)cc1F (stereo partly drawn),Potency,[1],inactive
CCCCCCCCCCC(CO)CCCCCCCC (stereo not drawn),Potency,[1],inactive
CCCCC1(COC(=O)CCC(=O)O)C(=O)N(c2ccccc2)N(c2ccccc2)C1=O,Potency,[1],inactive
NC(=O)CC[C@@H](N)C(=O)O,Potency,[1],inactive
CC(=O)OC[C@H]1O[C@@](COC(C)=O)(O[C@H]2O[C@H](COC(C)=O)[C@@H](OC(C)=O)[C@H](OC(C)=O)[C@H]2OC(C)=O)[C@@H](OC(C)=O)[C@@H]1OC(C)=O,Potency,[1],inactive
CC[N+](C)(CC)CCOC(=O)C1c2ccccc2Oc2ccccc21,Potency,[1],inactive
CC(=O)N[C@H]1[C@H]([C@H](O)[C@H](O)CO)OC(C(=O)O)=C[C@@H]1N=C(N)N,Potency,[1],inactive
CC(=O)OCC(COC(C)=O)OC(C)=O,Potency,[1],inactive
same,Potency,[10],inactive
CCOC(=O)[C@H](CCc1ccccc1)N[C@@H](C)C(=O)N1CCC[C@H]1C(=O)O,Potency,[1],inactive
same,Potency,[10],inactive
O=c1[nH]c(=O)n([C@H]2C[C@H](O)[C@@H](CO)O2)cc1I,Potency,[1],inactive
same,Potency,[10],inactive
C=CCOc1ccccc1OCC(O)CNC(C)C (stereo not drawn),Potency,[1],inactive
same,Potency,[10],inactive
CC(=O)[C@@]1(O)CC[C@H]2[C@@H]3C[C@H](C)C4=CC(=O)C=C[C@]4(C)[C@@]3(F)[C@@H](O)C[C@@]21C,Potency,[1],inactive
same,Potency,[10],inactive
CC(=O)Oc1cccc(O)c1,Potency,[1],inactive
same,Potency,[10],inactive
CN1CCCN=C1COC(=O)C(O)(c1ccccc1)C1CCCCC1 (stereo not drawn),Potency,[1],inactive
same,Potency,[10],inactive
O=C(c1ccccc1)C(O)c1ccccc1 (stereo not drawn),Potency,[1],inactive
same,Potency,[10],inactive
C[n+]1ccccc1/C=N/O,Potency,[1],inactive
same,Potency,[10],inactive
CN/C(=C\[N+](=O)[O-])NCCSCc1csc(CN(C)C)n1,Potency,[1],inactive
same,Potency,[10],inactive
CCOC(=O)OC(C)OC(=O)[C@@H]1N2C(=O)[C@@H](NC(=O)[C@H](N)c3ccccc3)[C@H]2SC1(C)C (stereo partly drawn),Potency,[1],inactive
same,Potency,[10],inactive
COc1ccccc1OCC(O)CO (stereo not drawn),Potency,[1],inactive
same,Potency,[10],inactive
CC1CCN(CCCC(=O)c2ccc(F)cc2)CC1,Potency,[1],inactive
same,Potency,[10],inactive
NC(N)=NCCN1CCCCCCC1,outcome,[1],inactive [at 0.4 µM]
CC(=O)Oc1cccc(C)c1,Potency,[1],inactive
same,Potency,[10],inactive
O=C(O)c1ccc(OCCCOc2ccc(C(=O)O)cc2)cc1,Potency,[1],inactive
same,Potency,[10],inactive
NC(=O)[C@@H]1CSSCCC(=O)N[C@@H](CCCCN=C(N)N)C(=O)NCC(=O)N[C@@H](CC(=O)O)C(=O)N[C@@H](Cc2c[nH]c3ccccc23)C(=O)N2CCC[C@H]2C(=O)N1 ([Mpa][hArg]GDWPC-NH2; disulfide 1-7),Potency,[1],inactive
same,Potency,[10],inactive
